Inconclusive results are not listed. Values without a mark were called inactive. Calls of active or inactive are those of the source. Calls follow the shape of the dose curve; as a rule, active = well fitted curve in the direction sought with a large enough effect; inconclusive = small, poorly fitted or top-dose-only effect, or another doubt; inactive = no such curve, though single readings can be large or run the other way.
These compounds were tested against Thioredoxin reductase 1, cytoplasmic (Rattus norvegicus) (UniProt O89049) (assay: qHTS Assay for Substrates of Mammalian Selenoprotein Thioredoxin Reductase 1 (TrxR1) (AID 488772; also: 0% is about no effect)). Conditions: purified TrxR1, NADPH consumption substrate assay; series mostly up to 57.1 µM; activity change, negative = NADPH consumption: at the top concentration.
Thioredoxin reductase 1, cytoplasmic (Rattus norvegicus), sequence (O89049 whole entry, looked up): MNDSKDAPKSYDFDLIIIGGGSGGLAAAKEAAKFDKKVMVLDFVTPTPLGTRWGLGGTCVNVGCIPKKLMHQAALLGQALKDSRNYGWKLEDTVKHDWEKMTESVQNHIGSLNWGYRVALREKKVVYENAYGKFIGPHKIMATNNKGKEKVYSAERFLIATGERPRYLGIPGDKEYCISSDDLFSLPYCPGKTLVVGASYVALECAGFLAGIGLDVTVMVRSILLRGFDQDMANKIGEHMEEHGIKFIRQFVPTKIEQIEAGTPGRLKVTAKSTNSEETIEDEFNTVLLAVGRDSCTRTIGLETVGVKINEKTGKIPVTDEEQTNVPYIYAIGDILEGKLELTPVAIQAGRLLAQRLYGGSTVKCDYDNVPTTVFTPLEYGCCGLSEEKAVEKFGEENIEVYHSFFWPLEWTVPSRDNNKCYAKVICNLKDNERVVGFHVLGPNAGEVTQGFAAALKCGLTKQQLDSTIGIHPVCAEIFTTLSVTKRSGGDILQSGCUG
Excerpt: The selenoprotein thioredoxin reductase (TrxR; EC 1.8.1.9) is a FAD containing homodimeric pyridine nucleotide-disulfide oxidoreductase with many cellular roles. Together with NADPH and its prime substrate thioredoxin (Trx), the enzyme forms the core of the Trx system. The mammalian Trx system exerts a wide spectrum of functions including redox regulation, antioxidant defense, regulation of transcription factors as well as support of cell growth and replication. Many of these functions involve the reduction of Trx, which may subsequently reduce a number of different substrates including ribonucleotide reductase, peroxiredoxins or NFkB. Mammalian TrxR itself also has a broad substrate specificity, reducing both protein and non-protein substrates, including low molecular weight compounds such as dehydroascorbate, lipoic acid, ubiquinone, and juglone. In addition, several drugs in clinical use for anticancer treatment are indeed known to target TrxR1.
This BioAssay is a validation of an NADPH fluorescence-based, dual-purpose qHTS rTrxR1 assay designed to find potential inhibitors and substrates of rTrxR1. For this particular BioAssay, actives are potential substrates. See related BioAssay for inhibitors data deposition.
Assay protocol: 2 uL of reagents (buffer in column 4 as negative control and 90 nM rTrxR1 in columns 1-3 and 5-48) were dispensed into Greiner black solid-bottom 1,536-well assay plates, followed by 1 uL of NADPH (400 uM final concentration) to each well. The plates were centrifuged at 1000 rpm for 15 seconds and subsequently incubated for 5 min at room temperature (~22 deg C) to allow for rTrxR1 reduction. Compounds (23 nL) were then transferred via Kalypsys pin tool equipped with 1536-pin array (10 nL slotted pins, V&P Scientific, San Diego, CA). In addition, a duplicate 2-fold serial dilution of the control compounds auranofin, a known gold-based TrxR1 inhibitor, and juglone (5-hydroxy-1,4-naphthoquinone), a natural TrxR1 substrate, were pin-transferred to columns 2 and 3, respectively. After incubation for 15 min at room temperature (~22 deg C), 1 uL of selenite (400 uM final concentration) were dispensed to each well. The plate was immediately transferred to a ViewLux high-throughput CCD imager (PerkinElmer), wherein kinetic measurements of NADPH fluorescence (Ex 340 nm, Em 450 nm) were acquired (8 minute kinetic read, see Table 1). Read 1 was utilized to assess the capacity of a compound to serve as an rTrxR1 substrate, i.e. a decrease in NADPH fluorescence compared to the no-compound background is an indication of a substrate behavior for that particular compound. For inhibitory activity of a compound, delta values, computed as the difference in fluorescence intensity between the first and last reads of an 8-minute time kinetic window, were used. All reagents were diluted in an assay buffer consisting of 50 mM Tris-HCl, pH 7.5, 2 mM EDTA, and 0.01% Tween-20.
Throughout the screen, reagent bottle and all liquid lines were made light-tight to minimize reagent degradation. All screening operations were performed on a fully integrated robotic system (Kalypsys, San Diego, CA) containing one RX-130 and two RX-90 anthropomorphic robotic arms (Staubli, Duncan, SC). Library plates were screened starting from the lowest and proceeding to the highest concentration, and a 'double-pinning' step of the highest concentration was required to access higher concentrations of compounds. Vehicle-only plates, with DMSO being pin-transferred to the columns 5-48, were inserted uniformly at the beginning and the end of each library in order to monitor and record any shifts in the background, which can be affected by reagent dispensers or loss in enzyme activity over time. Screening data were corrected, normalized, and concentration-effect relationships were derived by using publicly-available curve fitting algorithms developed in-house (http://ncgc.nih.gov/pub/openhts).
In the case of `CCCn1c(=O)c2[nH]c(-c3ccc(OCC(=O)NCCN)cc3)nc2n(CCC)c1=O`, the “activity change, negative = NADPH consumption” value (shortened to “activity change”) is reported as 40.5%. In the case of `CCN(CC)c1ncnc2c1ncn2[C@@H]1O[C@H](COP(=O)(O)OP(=O)(O)C(Br)(Br)P(=O)(O)O)[C@@H](O)[C@H]1O`, the “activity change” value is reported as -2.57%. `CCC1C(=O)OCC1Cc1cncn1C` (stereo not given) was tested, and the Potency was “inactive”. With `CN1CCC[C@H]1c1cccnc1` the “activity change” value was 1.26%. In the case of `N#C/C(=C\c1c[nH]c2ccccc12)C(=O)c1ccc(O)c(O)c1`, the “activity change” value is reported as -9.12%. With `CN1CCc2cc(O)c(O)cc2C(c2ccccc2)C1` (stereo not given) the “activity change” value was -9.12%. `NC[C@H]1O[C@@H](n2cnc3c(N)ncnc32)[C@H](O)[C@@H]1O` was tested, and the “activity change” value was 1.08%. For `NC(=O)C1=CN(C2OC(COP(=O)(O)OP(=O)(O)OC[C@H]3O[C@@H](n4cnc5c(N)ncnc54)[C@H](OP(=O)(O)O)[C@@H]3O)C(O)C2O)C=CC1` (stereo not given in full), the “activity change” value was 2.71%. In the case of `COc1ccccc1N1CCN(CCN(C(=O)c2ccc(I)cc2)c2ccccn2)CC1`, the “activity change” value is reported as -9.87%. With `O=C(O)c1cc(=O)c2c(Cl)cc(Cl)cc2[nH]1` the “activity change” value was -7.57%. With `Cc1ccc(O)c(N=Nc2ccccc2)n1` the “activity change” value was -4.33%. `N=C(N)SCCc1ccc(CCSC(=N)N)cc1` was tested, and the “activity change” value was -10.3%. In the case of `NCCCS(=O)(=O)O`, the “activity change” value is reported as -6.81%. For `Fc1cccc(/C=N/N=C/c2cccc(F)c2)c1`, the “activity change” value was -5.32%. For `NCCCCCCCCCCN`, the “activity change” value was -8.7%. `C=C[C@@H]1CN2CC[C@@H]1C[C@H]2[C@H](O)c1ccnc2ccc(OC)cc12` was tested, and the “activity change” value was 42%. With `O=C(O)CCCC[C@@H]1CCSS1` the “activity change” value was -7.72%. With `CC(C)NC[C@@H](O)c1ccc(O)c(O)c1` the “activity change” value was -5.78%. For `Oc1ccccc1O`, the “activity change” value was -2.47%. In the case of `NC[C@@H]1O[C@H](C23CC4CC(CC(C4)C2)C3)Cc2c1ccc(O)c2O`, the “activity change” value is reported as -5.08%. With `O=C(O)/C=C/C(O)c1ccc(Cl)cc1` (stereo not given) the “activity change” value was -3.55%. `NC(=O)C(=O)O` was tested, and the “activity change” value was -9.48%. `CCCCCCCCCCCCCCCC(=O)OC(CC(=O)O)C[N+](C)(C)C` (stereo not given) was tested, and the “activity change” value was -4.74%. `O=C(O)CNC(=O)C(CS)Cc1ccccc1` (stereo not given) was tested, and the “activity change” value was -4.65%. For `NO`, the “activity change” value was -0.528%. With `COc1ccccc1CNCCCCCCNCCCCCCCCNCCCCCCNCc1ccccc1OC` the “activity change” value was -1.88%. In the case of `O=C(Nc1ccccc1)c1cc([N+](=O)[O-])ccc1Cl`, the “activity change” value is reported as -4.36%. In the case of `Cn1c(=O)c2[nH]c(-c3ccccc3)nc2n(C)c1=O`, the “activity change” value is reported as -0.448%. With `O=C(c1cc(O)c(O)c([N+](=O)[O-])c1)c1ccccc1F` the “activity change” value was -10.1%. `CC1OC1P(=O)(O)O` (stereo not given) was tested, and the “activity change” value was -0.848%. In the case of `CCCCCCCCc1ccc(-c2ccc(C(=O)O)cc2)cc1`, the “activity change” value is reported as -8.51%. With `CCCCCC(O)c1cccc(OCc2ccc3ccccc3n2)c1` (stereo not given) the “activity change” value was -11.3%. In the case of `CC(=O)N[C@H](C(=O)O)C(C)(C)SN=O`, the “activity change” value is reported as -7.99%. `CCCCCCCCCCCCCCCC(=O)NCC(COP(=O)([O-])OCC[N+](C)(C)C)OCC` (stereo not given) was tested, and the “activity change” value was 1.98%. In the case of `CNc1ncnc2c1ncn2[C@@H]1O[C@H](CO)[C@@H](O)[C@H]1O`, the “activity change” value is reported as -11.3%. With `Cn1ncc(S(=O)(=O)Cc2ccccc2)c(Br)c1=O` the “activity change” value was -5.33%. `O=C(O)[C@@H]1C[C@H](C(=O)O)N1` was tested, and the “activity change” value was 0.554%. `Cc1nc2sccn2c(=O)c1CCN1CCC(=C(c2ccccc2)c2ccc(F)cc2)CC1` was tested, and the “activity change” value was -7.92%. For `Cc1ccccc1CNc1ncnc2c1ncn2C1OC(CO)C(O)C1O` (stereo not given), the “activity change” value was -9.1%. With `NCC1OC(O[C@H]2[C@H](O)[C@@H](OC3C(O)C(N)CC(N)C3OC3OC(CO)C(O)C(O)C3N)O[C@@H]2CO)C(N)C(O)C1O` (stereo not given in full) the “activity change” value was -5.45%.

Reference: PubChem BioAssay (NCATS)
